Screening results (PubChem BioAssay)
A selection: hits, their analogues and other compounds. The true share with any hit is near 10%.
KB-3-1 tox: qHTS assay for MDR1-selective chemotherapeutics: Primary screen using the parental adenocarcinoma cell KB-3-1 | KB-3-1 viability, CellTiter-Glo ATP luminescence, 72 h | Potency, µM (highest dose often 46.1 µM), hits mostly cytotoxic | 400,000 tested, 1.4% active | AID 1347075, 2019; further: on the % scale 0 is the no-effect control and ±100 the full control effect; nearly all actives have a fitted effect of over 60% in size
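Parental KB-3-1 adenocarcinoma cells in phenol-red-free DMEM with 10% FBS were pin-treated with compounds at several concentrations, incubated 72 h at 37 °C, and viability read by CellTiter-Glo luminescence; concentration-effect curves were fitted after normalization.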
SW480 rerep: A quantitative high throughput screen for small molecules that induce DNA re-replication in SW480 colon adenocarcinoma cells. 340,000 tested, 1.8% active. SW480 DNA re-replication, Hoechst DNA content imaging, 48 h. Potency, µM (highest dose often 46.1 µM), for inactives: top-dose re-replication activation, hits mostly activators; further: % of control where 0% means no effect; nearly all actives have a fitted effect of over 55% in size
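SW480 cells exposed to compounds for 48 hr at 37 C, 5% CO2, then Hoechst-stained 40 min. Nuclear DNA content imaged by fluorescence scanning (405 nm excitation, 500-530 nm emission); re-replication scored as increased high-intensity nuclei.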
VP16 counter: VP16 counterscreen qHTS for inhibitors of ROR gamma transcriptional activity; Drosophila S2 Gal4-VP16 UAS-luciferase, luminescence, 20 h; Potency, µM (series often up to 53.6 µM), without a hit: top-dose activity, negative = inhibition, most hits filed as inhibitors; 310,000 tested, 3.5% active;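 further: Gal4-VP16 expression switched on by copper sulfate through the metallothionein promoter; on the % scale 0 is the no-effect control and ±100 the full control effect; nearly all actives have a fitted effect of over 50% in size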
RORg inh: qHTS for inhibitors of ROR gamma transcriptional activity | Nuclear receptor ROR-gamma (Mus musculus), P51450 | Drosophila S2 Gal4-RORgamma UAS-luciferase reporter, 20 h | Potency, µM (titrated, usually from 53.6 µM), inactives show at the top dose activity change, negative = inhibition, hits mostly inhibitors | 310,000 tested, 5.4% active | AID 2551, 2010; further: on the % scale 0 is the no-effect control and ±100 the full control effect; nearly all actives have a fitted effect of over 60% in size
Target sequence (P51450 whole entry, looked up, the tested form may be a part): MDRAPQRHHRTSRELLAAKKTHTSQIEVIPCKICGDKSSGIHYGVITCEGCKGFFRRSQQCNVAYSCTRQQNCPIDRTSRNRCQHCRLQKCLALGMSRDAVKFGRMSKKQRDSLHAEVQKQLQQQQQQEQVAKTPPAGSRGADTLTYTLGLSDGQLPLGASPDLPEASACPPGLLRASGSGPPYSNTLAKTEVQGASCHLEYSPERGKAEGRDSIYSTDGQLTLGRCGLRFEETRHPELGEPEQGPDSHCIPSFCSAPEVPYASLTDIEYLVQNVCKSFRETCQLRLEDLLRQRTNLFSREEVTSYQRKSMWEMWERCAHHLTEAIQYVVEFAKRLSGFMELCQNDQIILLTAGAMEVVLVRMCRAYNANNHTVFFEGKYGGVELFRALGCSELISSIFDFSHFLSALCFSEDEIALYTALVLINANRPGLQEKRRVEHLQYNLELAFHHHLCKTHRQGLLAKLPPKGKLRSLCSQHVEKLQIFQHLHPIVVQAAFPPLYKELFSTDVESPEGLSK
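Drosophila Schneider cells stably carrying a metallothionein-driven Gal4 DBD–ROR gamma fusion and a UAS-Photinus luciferase reporter were exposed to compound for 1 hr, then induced with copper sulfate (700 uM final) for 20 hr at ambient temperature before luminescence reading.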
KB-V1 MDR tox: qHTS assay for MDR1-selective chemotherapeutics: Primary screen using the drug-selected MDR subline cells KB-V1 | KB-V1 MDR cells viability, CellTiter-Glo, 72 h | Potency, µM (titrated, usually from 46.1 µM), hits mostly cytotoxic | 400,000 tested, 3.4% active | AID 1347076, 2019; further: on the % scale 0 is the no-effect control and ±100 the full control effect; nearly all actives have a fitted effect of over 60% in size
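qHTS viability screen in drug-selected KB-V1 MDR cells: 72 h compound treatment at 37 degrees C, ATP luminescence end point.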
MCF10A rerep: A quantitative high throughput screen for small molecules that induce DNA re-replication in MCF 10a normal breast cells | MCF 10A DNA re-replication, Hoechst nuclear intensity, 48 h | Potency, µM (top dose mostly 46.1 µM), without a hit: top-dose activity, positive = re-replication, most hits filed as activators | 350,000 tested, 2.9% active | AID 624296, 2012; further: % of control where 0% means no effect; nearly all actives have a fitted effect of over 50% in size
Starred values were filed as active, the others as inactive; i = inactive; ? = inconclusive; nt = no result shown; [ ] = dose if it differs, or a comment. The call rests on the fitted dose curve; in most records, active means well fitted curve in the direction sought with a large enough effect; inconclusive means small, poorly fitted or top-dose-only effect, or another doubt; inactive means no such curve, though single readings can be large; an effect the other way counts as inactive or inconclusive. Potency means the concentration at half of the fitted maximal effect.

SMILES | KB-3-1 tox | SW480 rerep | VP16 counter | RORg inh | KB-V1 MDR tox | MCF10A rerep
CCc1cccc(NC(=O)C(Cc2ccccc2)NS(=O)(=O)c2ccc3c(c2)oc(=O)n3C)c1 (stereo not given) | i | nt | nt | nt | i | nt
Cn1c(CSc2nc3ccccc3s2)nc2ccccc21 | i | -11% | ? | 11µM* | ? | 0%
COc1ccccc1CNC(=O)C(Cc1c[nH]c2ccccc12)NC(=O)OCc1ccccc1 (stereo not given) | ? | 2% | -17% | 34% | 18µM* | 18%
COc1cccc(-n2nnc3c(=O)n(Cc4ccccc4Cl)cnc32)c1 | i | -7% | 2% | -1% | 18µM* | -2%
CCOc1ccc(Br)cc1S(=O)(=O)NC1CC(C)(C)NC(C)(C)C1 | i | 0.52µM* | -1% | -27% | i | 13%
CCN(C(=O)c1cc2c(=O)[nH]c3ccc(C)cc3c2s1)c1cccc(C)c1 | i | ? | -4% | 6% | i | ?
O=C(c1cc(C2CC2)nn1-c1ccccc1)N1CCN(c2ccccn2)CC1 | i | 1% | nt | nt | ? | -2%
COc1ccc(/C=C2/SC(=S)N(CCC(=O)N3CCN(C)CC3)C2=O)cc1 | ? | ? | 19% | 10µM* | i | ?
c1ccc2c(c1)OCc1cn[nH]c1-2 | i | ? | -9% | 9% | i | 9%
CCN=C1NN=C(c2cc(C)n(Cc3ccco3)c2C)CS1 | i | nt | ? | 0.28µM* | i | 9%
COc1ccc(C(=O)NC(=S)NNC(=O)c2ccccc2O)cc1 | ? | 13% | 1% | 7% | ? | 23µM*
COc1ccc(CCNC(=O)c2cc3c(=O)n4ccccc4nc3n(CCN3CCOCC3)c2=N)cc1 | i | 23µM* | -5% | 17% | i | 21µM*
O=C(CN1CCN(S(=O)(=O)c2ccc3c(c2)OCCCO3)CC1)N1CCc2ccccc21 | i | nt | nt | nt | i | nt
CCOc1cc(-c2nc3ccccc3s2)ccc1O | i | 1.8µM* | 1% | -5% | ? | ?
O=C(N1CCN(c2ccccc2F)CC1)C12CC3CC(CC(C3)C1)C2 | i | 11% | -6% | ? | 18µM* | ?
CC1Cc2ccccc2N1C(=O)CSC1=NCCS1 (stereo not given) | i | -3% | 1% | ? | i | 8%
COc1ccc(-n2c(=O)c3sc4ccccc4c3n(CC(=O)Nc3ccccc3F)c2=O)cc1 | i | nt | nt | nt | i | nt
C=CCNC(=S)NN=C1CCC(c2ccccc2)CC1 (stereo not given) | i | 7% | 20µM* | 13µM* | ? | 11%
CCC/C(=N/NC(=O)c1cccc(Cl)c1)c1ccccc1 | i | 2% | ? | 13µM* | ? | 16%
CS(=O)(=O)Nc1ccccc1-c1ccc2nccn2c1 | i | nt | nt | nt | i | nt
Cc1cc(OC(F)F)ccc1NC(=S)NC1CCCC1 | i | ? | 7.1µM* | 2.5µM* | i | 9%
CCc1ccc(NC(=O)N(Cc2ccco2)C(C)c2cccs2)cc1 (stereo not given) | ? | 2% | -3% | ? | 21µM* | ?
Cc1oc(-c2ccc(C(=O)NCc3ccccc3F)cc2)nc1COc1ccccc1 | i | nt | nt | nt | ? | nt
CCOC(=O)c1c(C)oc2nc(C)nc(NCC3CCN(Cc4ccc(Cl)cc4)CC3)c12 | i | nt | nt | nt | i | nt
